# Source: PubChem BioAssay (NCI)
# Values joined by “and” are separate entries in the source; they are usually repeats but may differ in a detail not shown here. Equal entries are not always repeated. This is part of a sample that, as a whole, favours compounds with a hit. Of some 83,000 tested, about 20% had one in any assay.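 Results are percent growth after 48 hours of single-concentration exposure. 100 means growth as in untreated cells, lower positive values show inhibition; negative values down to -100 show cell death.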 Active and inactive are the calls of the source. How the source made its calls: active means growth percent below 10; inactive means the rest.
# Test system: HCT-15 colon
# Test: NCI-60 one-dose screen, 48 h (100 = growth as untreated, 0 = no growth, -100 = all killed)
# Conditions: 10 µM
row,Compound,growth
1,COc1ccccc1[As]=[As]c1ccccc1OC (stereo not drawn),-87.2% (active)
2,O=S(=O)(F)c1ccc(Cl)cc1,98% (inactive)
3,C/C1=C\[C@H](C)C[C@H](C)OC(=O)C[C@H](c2ccc(O)cc2)NC(=O)[C@@H](Cc2c(Br)[nH]c3ccccc23)N(C)C(=O)[C@H](C)NC(=O)[C@@H](C)C1,-38.1% (active)
4,CC1CCC2(OC1)OC1C(O)C3C4CCC5CC(OC6OC(CO)C(OC7OC(CO)C(O)C(OC8OCC(O)C(O)C8O)C7OC7OC(CO)C(O)C(OC8OC(CO)C(O)C(O)C8O)C7O)C(O)C6O)C(O)CC5(C)C4CCC3(C)C1C2C (stereo not drawn),37.3% (inactive)
5,[Cl][Hg][c]1ccc2ccccc2c1,-72.3% (active)
6,COc1cc(/C=C(/C)[N+](=O)[O-])ccc1O,-48.3% (active) and 1.2% (active)
7,O=[N+]([O-])c1cc[n+]([O-])c2ccccc12,-23.1% (active)
8,[O-][n+]1ccccc1S,32.8% (inactive)
9,NNc1ccccc1,82.3% (inactive)
10,O=C1CCC(=O)N1SC(Cl)(Cl)Cl,107% (inactive)
11,Cc1cc([N+](=O)[O-])c2ccccc2[n+]1[O-],-25.7% (active) and -13.2% (active)
12,CC/C(=C/c1ccc(OC)cc1)[N+](=O)[O-],-35.4% (active)
13,COc1cc(/C=C\[N+](=O)[O-])ccc1O,-12% (active) and 75.9% (inactive)
14,Oc1c(I)cc(I)cc1I,108% (inactive)
15,COC(=O)C1C(O)C(C)C(O)C(C)/C=C\C=C(C)C(=O)Nc2c(C)c(OC(C)=O)c3c(c2O)C(=O)C(C)=C2OCOC(=C23)C(C)=CC(C)(O)C(O)C(C)C1O (stereo not drawn),43.8% (inactive)
16,COC1CC2C=C(C)/C=C/C=C/C(=O)NC(c3ccccc3)C/C=C/CCC(O)CC(=O)C2=C1O (stereo not drawn),-85.2% (active)
17,C=C1C(=O)O[C@@H]2C[C@@H](C)[C@@H]3C=CC(=O)[C@@]3(C)[C@@H](O)[C@H]12,-83.7% (active)
18,CC12OOC(c3ccccc31)c1c2ccc2ccccc12 (stereo not drawn),-93.2% (active)
19,Cn1c(O)c(N=O)c(=O)n(C)c1=O,104% (inactive) and 111% (inactive)
20,CC(C)C1(NC(=O)C2CC3c4cccc5[nH]cc(c45)CC3N(C)C2)OC2(O)C3CCCN3C(=O)C(Cc3ccccc3)N2C1=O (stereo not drawn),89.3% (inactive)
21,C#CC1(O)CCC(C(C)(C)C)CC1 (stereo not drawn),91.6% (inactive)
22,O=[N+]([O-])/C=C/c1ccc(Cl)cc1[N+](=O)[O-],-37.1% (active)
23,COC(C(=O)C(O)C(C)O)C1Cc2cc3cc(OC4CC(OC(C)=O)C(OC5CC(O)C(OC)C(C)O5)C(C)O4)cc(O)c3c(O)c2C(=O)C1OC1CC(OC2CC(OC3CC(C)(O)C(OC(=O)C(C)C)C(C)O3)C(O)C(C)O2)C(O)C(C)O1 (stereo not drawn),25.1% (inactive)
24,COC12c3c(C)cc(O)c4c(=O)occ(c34)C(=O)C1C13COC(=O)c4c(O)cc(C)c(c41)C(=O)C2C3OC(C)=O (stereo not drawn),100% (inactive)
25,[Cl][Sn]([c]1ccccc1)([c]1ccccc1)[c]1ccccc1,-87% (active)
26,C=NCC#N,94.2% (inactive) and 107% (inactive)
27,CC(=O)[O][Hg][c]1c(C)c(C)cc(C)c1C,-39.6% (active)
28,[Cl][Hg][c]1ccc(Cl)s1,-59.5% (active)
29,COc1ccc(/C=C(\C)[N+](=O)[O-])cc1OC,0.0541% (active)

# Test system: HT29 colon
# Test: as above
# Conditions: 10 µM
row,Compound,growth
1,COc1ccccc1[As]=[As]c1ccccc1OC (stereo not drawn),-76.9% (active)
2,O=S(=O)(F)c1ccc(Cl)cc1,106% (inactive)
3,C/C1=C\[C@H](C)C[C@H](C)OC(=O)C[C@H](c2ccc(O)cc2)NC(=O)[C@@H](Cc2c(Br)[nH]c3ccccc23)N(C)C(=O)[C@H](C)NC(=O)[C@@H](C)C1,-33.5% (active)
4,CC1CCC2(OC1)OC1C(O)C3C4CCC5CC(OC6OC(CO)C(OC7OC(CO)C(O)C(OC8OCC(O)C(O)C8O)C7OC7OC(CO)C(O)C(OC8OC(CO)C(O)C(O)C8O)C7O)C(O)C6O)C(O)CC5(C)C4CCC3(C)C1C2C (stereo not drawn),-40.5% (active)
5,[Cl][Hg][c]1ccc2ccccc2c1,-71.3% (active)
6,COc1cc(/C=C(/C)[N+](=O)[O-])ccc1O,3.02% (active) and -26.9% (active)
7,O=[N+]([O-])c1cc[n+]([O-])c2ccccc12,-31.4% (active)
8,[O-][n+]1ccccc1S,4.75% (active)
9,NNc1ccccc1,96.9% (inactive)
10,O=C1CCC(=O)N1SC(Cl)(Cl)Cl,102% (inactive)
11,Cc1cc([N+](=O)[O-])c2ccccc2[n+]1[O-],-24.6% (active) and -48.6% (active)
12,CC/C(=C/c1ccc(OC)cc1)[N+](=O)[O-],3.04% (active)
13,COc1cc(/C=C\[N+](=O)[O-])ccc1O,32.3% (inactive) and 90.3% (inactive)
14,Oc1c(I)cc(I)cc1I,107% (inactive)
15,COC(=O)C1C(O)C(C)C(O)C(C)/C=C\C=C(C)C(=O)Nc2c(C)c(OC(C)=O)c3c(c2O)C(=O)C(C)=C2OCOC(=C23)C(C)=CC(C)(O)C(O)C(C)C1O (stereo not drawn),90.3% (inactive)
16,COC1CC2C=C(C)/C=C/C=C/C(=O)NC(c3ccccc3)C/C=C/CCC(O)CC(=O)C2=C1O (stereo not drawn),-83.7% (active)
17,C=C1C(=O)O[C@@H]2C[C@@H](C)[C@@H]3C=CC(=O)[C@@]3(C)[C@@H](O)[C@H]12,-66% (active)
18,CC12OOC(c3ccccc31)c1c2ccc2ccccc12 (stereo not drawn),-81.3% (active)
19,Cn1c(O)c(N=O)c(=O)n(C)c1=O,117% (inactive) and 114% (inactive)
20,CC(C)C1(NC(=O)C2CC3c4cccc5[nH]cc(c45)CC3N(C)C2)OC2(O)C3CCCN3C(=O)C(Cc3ccccc3)N2C1=O (stereo not drawn),101% (inactive)
21,C#CC1(O)CCC(C(C)(C)C)CC1 (stereo not drawn),104% (inactive)
22,O=[N+]([O-])/C=C/c1ccc(Cl)cc1[N+](=O)[O-],-91.6% (active)
23,COC(C(=O)C(O)C(C)O)C1Cc2cc3cc(OC4CC(OC(C)=O)C(OC5CC(O)C(OC)C(C)O5)C(C)O4)cc(O)c3c(O)c2C(=O)C1OC1CC(OC2CC(OC3CC(C)(O)C(OC(=O)C(C)C)C(C)O3)C(O)C(C)O2)C(O)C(C)O1 (stereo not drawn),-2.06% (active)
24,COC12c3c(C)cc(O)c4c(=O)occ(c34)C(=O)C1C13COC(=O)c4c(O)cc(C)c(c41)C(=O)C2C3OC(C)=O (stereo not drawn),105% (inactive)
25,[Cl][Sn]([c]1ccccc1)([c]1ccccc1)[c]1ccccc1,-81.4% (active)
26,C=NCC#N,83.6% (inactive) and 103% (inactive)
27,CC(=O)[O][Hg][c]1c(C)c(C)cc(C)c1C,-62.1% (active)
28,[Cl][Hg][c]1ccc(Cl)s1,25.2% (inactive)
29,COc1ccc(/C=C(\C)[N+](=O)[O-])cc1OC,-67% (active)
